# Shown are actives, neighbours in structure and some others; about 7.5% of the full set was active somewhere.
# KinaseGlo FLuc: Kinase-Glo luciferase inhibition (counter-screen); Kinase-Glo luciferase, ATP luminescence, 8 min; Potency, µM (top dose mostly 38.3 µM), without a hit: at the highest dose activity change, negative = inhibition, most hits filed as inhibitors; 200,000 tested, 0.28% active; further: on the % scale 0 is the no-effect control and ±100 the full control effect; nearly all actives have a fitted effect of over 60% in size
#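 Inhibition of Kinase-Glo luciferase light generation was assessed at 10 uM ATP in pH 7.2 imidazole buffer, with luminescence measured after eight minutes at ambient temperature.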
# FLuc counter: counter-screen for miR-21 project: firefly luciferase inhibitors or activators; purified FLuc, Km substrates, luminescence inhibition; AID 588342; Potency, µM (highest dose often 57.5 µM), inactives show at the top dose activity change, negative = inhibition, hits mostly inhibitors; 360,000 tested, 6.9% active;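 further: plate controls were vehicle for no effect and reference inhibitor for full effect; nearly all actives have a fitted effect of over 55% in size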
# Target sequence (P08659 whole entry, looked up): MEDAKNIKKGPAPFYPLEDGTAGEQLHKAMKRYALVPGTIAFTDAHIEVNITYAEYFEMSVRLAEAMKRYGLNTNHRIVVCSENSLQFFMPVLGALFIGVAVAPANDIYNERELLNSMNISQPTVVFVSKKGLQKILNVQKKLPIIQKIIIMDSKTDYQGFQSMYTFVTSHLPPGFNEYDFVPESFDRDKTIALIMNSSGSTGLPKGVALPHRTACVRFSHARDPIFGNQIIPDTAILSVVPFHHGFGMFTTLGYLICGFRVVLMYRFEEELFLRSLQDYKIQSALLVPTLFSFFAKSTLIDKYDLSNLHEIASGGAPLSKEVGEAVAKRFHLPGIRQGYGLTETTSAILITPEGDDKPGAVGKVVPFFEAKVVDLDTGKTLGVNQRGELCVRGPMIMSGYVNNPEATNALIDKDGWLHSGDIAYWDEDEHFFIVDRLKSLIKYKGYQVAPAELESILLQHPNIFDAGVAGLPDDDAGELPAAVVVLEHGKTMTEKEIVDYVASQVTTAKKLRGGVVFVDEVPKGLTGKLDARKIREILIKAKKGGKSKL
#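 Purified P. pyralis luciferase, 10 nM final, with Km-level 10 uM D-luciferin and 10 uM ATP in 50 mM Tris acetate pH 7.5, 10 mM Mg acetate, 0.01% Tween-20, 0.05% BSA; 6-point qHTS titration about 60 µM downward; luminescence read.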
# NPC1 prom act: NPC1 promoter activation; Huh7 NPC1 promoter luciferase reporter, 24 h; Potency, µM (titrated, usually from 9.22 µM), inactives show at the top dose activation, hits mostly activators; 320,000 tested, 2.4% active; AID 485313; further: % of control where 0% means no effect; nearly all actives have a fitted effect of over 60% in size
#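 Luminescence read-out of NPC1 promoter-driven luciferase in stably transfected Huh7 cells; compounds delivered in DMSO and left 24 h at 37C, 5% CO2, qHTS titration format.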
# ELG1 genotoxic: induces genotoxicity in HEK293T cells with luciferase-tagged ELG1; 330,000 tested, 1.3% active; Potency, µM (doses to about 46 µM), without a hit: at the highest dose activity change, positive = activation, actives largely listed as activators; HEK293T ELG1-luciferase reporter, luminescence, 16 h; further: % of control where 0% means no effect; nearly all actives have a fitted effect of over 60% in size
#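 ELG1-luciferase HEK293T cells, 2,000/well; compound pinned in; 16 hr, 37 °C, 5% CO2; ONE-Glo, 30 min RT; luminescence on CCD imager.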
# SMN2 splice enh: enhancers of SMN2 splice variant expression; HEK293 SMN2-luciferase splicing reporter, luminescence, 30-36 h; Potency, µM (top dose mostly 46.1 µM), without a hit: top-dose activity change, positive = activation, hits mostly activators; 210,000 tested, 2.8% active; further: % of control where 0% means no effect; nearly all actives have a fitted effect of over 55% in size
#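 HEK293 cells carry an SMN2 […]–luciferase reporter in which exon 7 inclusion puts luciferase in frame. Cells were plated 10-12 h before compound addition, then incubated 30-36 h at 37C. ONE-Glo luminescence was read; sodium butyrate at 4.5 mM final served as control.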
# Rab9 prom act: activates the Rab9 promoter; Huh7 Rab9 promoter-luciferase reporter, luminescence, 24 h; Potency, µM (series often up to 9.22 µM), inactives show top-dose activation, negative = inhibition, usual class: activators; 320,000 tested, 2.8% active; AID 485297; further: % of control where 0% means no effect; nearly all actives have a fitted effect of over 60% in size
#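 Rab9 promoter-driven luciferase in stably transfected Huh7 cells; 1500 cells/well rested 2 h, exposed to compound in DMSO for 24 h at 37 °C, 5% CO2. Luminescence read 10 min after adding luciferase reagent at ambient temperature.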
# * hit, by the source's call; u = inconclusive; x = no result given; [ ] = dose if it differs, or a comment. The call rests on the fitted dose curve; in most records, active means well fitted curve in the direction sought with a large enough effect; inconclusive means small, poorly fitted or top-dose-only effect, or another doubt; inactive means no such curve, though single readings can be large; an effect the other way counts as inactive or inconclusive. Potency means the concentration at half of the fitted maximal effect.
SMILES,KinaseGlo FLuc,FLuc counter,NPC1 prom act,ELG1 genotoxic,SMN2 splice enh,Rab9 prom act
c1ccc(CSCc2nc3ccccc3[nH]2)cc1,-8%,19µM*,u,u,u,2.5µM*
COc1c2c(cc3c1C(NC(N)=O)[N+](C)(C)CC3)OCO2 (centres undefined),0%,x,x,x,-4%,x
COc1cc(C(=O)OCC(=O)NC2CCCCC2)cc2c1OCCO2,x,-1%,0%,2%,x,-7%
O=[N+]([O-])c1cccc(/C=N/Nc2nnc(-c3ccccc3)c(-c3ccccc3)n2)c1,0%,0%,0%,-2%,-7%,0%
CCCn1nc2cc(C(=O)NCc3ccc(C)cc3)ccc2c1OCC,1%,-11%,-3%,0%,0%,-6%
O=C(O)c1cccc(CN2CCCCC2)c1,-4%[7.66 µM],x,x,x,-5%[9.22 µM],x
CC(=O)Nc1ccc(N2C(=O)c3cccc4c(O)ccc(c34)C2=O)cc1,x,u,0%,0%,x,1%
O=C(Nc1ccc(-c2ccccc2)cc1)c1ccco1,1%,4%,-4%,9%,-4%,1%
CC(C)(C)c1csc(NC(=O)c2cccs2)n1,0%,11µM*,3.2µM*,u,x,3.5µM*
Cc1ccc(-n2c(C)cc(/C=N/NC(=O)c3ccncc3)c2C)c(C)c1,-2%,12µM*,-5%,-4%,-10%,8%
COCCn1c(C)cc(C(=O)COC(=O)/C=C/c2ccc(OC)cc2OC)c1C,x,x,x,0%,x,x
Cc1cc(C)c(C(=O)Nn2c(C)nc3ccccc3c2=O)cc1C,x,-2%,0%,-8%,x,5%
COc1c(C)cccc1C(=O)Nc1ccc(OCC(=O)N2CCOCC2)cc1C,x,13µM*,-10%,16%,x,-20%
CC(NC(=O)COC(=O)c1ccc(N(C)C)cc1)c1ccccc1 (centres undefined),1%,-8%,-3%,-7%,11%,-5%
CCC1CCc2c(sc(NC(=O)c3ccoc3C)c2C(N)=O)C1 (centres undefined),3%,6.7µM*,-3%,u,u,21%
CCOC(=O)N1CCN(C2CCCN(C(=O)c3cccc(N(C)C)c3)C2)CC1 (centres undefined),x,1%,0%,0%,x,0%
COc1cc(C(=O)OCC(=O)N2CCC(Cc3ccccc3)CC2)cc(OC)c1OC,x,7%,1%,0%,x,-7%
CC1=NN(c2ccc(Cl)c(C(=O)O)c2)C(=O)/C1=C\c1ccc(-c2ccc(C(=O)O)cc2)o1,-10%,27µM*,0%,1%,26%,5%
CCCc1cc(-c2ccc3c(c2)COc2c4ccccc4nn2-3)on1,x,1.1µM*,2.8µM*,u,x,2.8µM*
O=C(O)c1cccnc1SCc1cn2cc(Br)ccc2n1,6%,24µM*,0%,-2%,-1%,-4%
Cc1oc(-c2ccc(C(=O)Nc3ccccc3F)cc2)nc1COc1ccccc1,x,0%,x,x,x,x
CCCN1C(=O)C(=O)c2cc(C)ccc21,x,x,x,18%,x,x
Cc1cc2nc(C3CCCN(C(=S)Nc4ccccc4C)C3)[nH]c2cc1C (centres undefined),0%,3.4µM*,-2%,1%,6%,0%
COc1ccc(-c2nc3ccccn3c2NCc2ccc3c(c2)OCO3)cc1,-4%,4.8µM*,u,14%,14µM*,u
Cc1ccc(Nc2nc(Cl)nc(NC(C)(C)C)n2)cc1,x,12µM*,u,u,x,21%
SMILES,KinaseGlo FLuc,FLuc counter,NPC1 prom act,ELG1 genotoxic,SMN2 splice enh,Rab9 prom act
CCOC(=O)Cc1cc(=O)n2[nH]c(-c3ccc(Cl)cc3)cc2n1,4%,13µM*,3%,4%,19%,0%
Cc1nc2ccc(NC(=O)CCC3CCCC3)cc2s1,x,12µM*,u,u,x,u
O=C(Nn1cnnc1)c1ccncc1,x,-1%,0%,-1%,x,-1%
C=CC1=C2C=C(C3CC3)N(C3CCCC3)C=C2C(=O)C(C)(OC(=O)c2ccco2)C1=O (centres undefined),-1%[7.66 µM],x,x,x,-3%[9.22 µM],x
O=C(c1ccc([N+](=O)[O-])cc1)N1CCN(C2=NS(=O)(=O)c3ccccc32)CC1,x,4%,0%,-5%,x,10%
COc1ccc(NC(=O)c2ccc(-c3ccccc3Cl)o2)cc1,-3%,9.5µM*,u,u,18µM*,u
CCN(C(=O)COC(=O)c1oc2ccccc2c1C)c1c(N)n(Cc2ccccc2)c(=O)[nH]c1=O,x,3%,-4%,1%,x,-11%
Cc1ccc(Nc2cc(-c3ccccc3)nc(C)n2)cc1,x,24µM*,x,x,x,x
Cc1cccc(OC(C)C(=O)N2CCN(Cc3ccc4c(c3)OCO4)CC2)c1 (centres undefined),x,6%,-3%,-14%,x,0%
Cc1nn2c(-c3ccco3)ccnc2c1-c1ccc(Br)cc1,x,9.5µM*,x,x,12%,x
O=C(N/N=C/c1ccc[nH]1)c1ccc([N+](=O)[O-])cc1,-2%,15µM*,-2%,2%,-10%[1.84 µM],-8%
CCOc1cccc(C(=O)N(Cc2ccc(C(C)C)cc2)C2CCS(=O)(=O)C2)c1 (centres undefined),x,1%,x,x,-9%,x
COC(=O)C1C(=O)C=C(Nc2ccc(F)cc2F)CC1c1ccccc1 (centres undefined),1%,-17%,15%,7%,-6%[1.84 µM],17%
O=C(O)c1cccc(NC(=S)NCc2ccccc2)c1,0%,15µM*,16%,2%,x,u
N#CCSc1nc2[nH]ncc2c(=O)n1-c1ccccc1Br,10µM*,0.13µM*,u,u,x,0.32µM*
CCN(CC)c1ccc(-n2nc3cc(C)c(NC(=O)c4ccccc4C)cc3n2)c(C)c1,x,7%,x,x,6.3µM*,x
O=C(Nc1cccc(-c2nc3ccccc3s2)c1)c1cc(-n2cnnc2)ccc1Cl,x,6.7µM*,28%,0%,x,20%
CSc1ccc(/C=C/C(=O)c2ccc(NC(=O)Cc3ccccc3)cc2)cc1,-1%,12µM*,0%,-4%,-10%,4%
Oc1ccc(Br)cc1/C=N/n1cnc2ccccc21,-6%,8.5µM*,u,18%,26%,u
CN(Cc1cn(-c2ccccc2)nc1-c1cc2ccccc2o1)C(=O)CCC(=O)O,4%,3µM*,17%,u,5%,27%
CCOc1ccc(-c2nc(=S)[nH][nH]2)cc1,-1%,15µM*,15%,u,u,u
O=C(/C=C/c1ccccc1)Nc1ccc(CN2CCOCC2)cc1,1%,12µM*,18%,17%,29%,u

# Screens deposited in PubChem BioAssay by National Center for Advancing Translational Sciences (NCATS).
